Out of some 58,000 compounds screened, about 100 (0.17%) were called active. No stated cut-off is given here; in the data, active means inhibition above about 45%; inactive means the rest. The sample as a whole holds a higher share of actives than the screen did.
target: Procathepsin L (Homo sapiens) (UniProt P07711); test: inhibitors of human cathepsin L, biochemical (AID 460); conditions: purified cathepsin L, fluorogenic substrate, fluorescence; active compounds read high;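 tested at 10 µM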;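 further: 0% = enzyme with no compound and 100% = no enzyme blank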
Sequence (P07711 114-288 limits assumed): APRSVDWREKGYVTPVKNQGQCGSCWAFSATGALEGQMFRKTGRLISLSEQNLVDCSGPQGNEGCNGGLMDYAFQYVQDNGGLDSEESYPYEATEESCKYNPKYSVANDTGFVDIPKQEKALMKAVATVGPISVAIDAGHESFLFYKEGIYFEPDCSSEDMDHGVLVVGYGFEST
Sequence (P07711 292-333 limits assumed): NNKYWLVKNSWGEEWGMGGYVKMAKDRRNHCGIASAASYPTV

| SMILES | inhibition |
| --- | --- |
| c1ccc(-c2noc(-c3cccs3)n2)nc1 | 0.38% (inactive) |
| Cn1c(=O)c(C(=O)Nc2ncccn2)c(O)c2ccccc21 | -15.3% (inactive) |
| CCOc1ccccc1C1NC(=O)NC(C)=C1C(=O)OCc1ccco1 (stereo not drawn) | 16.9% (inactive) |
| CCOc1cccc(-c2nn3c(-c4ccccn4)nnc3s2)c1 | 20.7% (inactive) |
| O=C(CN1C(=O)CCC1=O)Nc1ccc(S(=O)(=O)N2CCOCC2)cc1 | 5.22% (inactive) |
| CCn1c(CSc2nncn2-c2ccc(OC)cc2)nc2cc(S(=O)(=O)N(C)C)ccc21 | 15% (inactive) |
| CC(=O)N=c1ncn(CC(COC(C)=O)OC(C)=O)c2nc[nH]c12 (stereo not drawn) | -1.89% (inactive) |
| C=CCn1c(COc2ccccc2F)nnc1SCC(=O)N1CC(=O)Nc2ccccc21 | 2.58% (inactive) |
| CC1(C)Oc2ccc3ccc(=O)oc3c2/C(=C/NCCO)C1=O | 14.3% (inactive) |
| CC(=O)Nc1ccc(S(=O)(=O)N2CCN(C3CCCCCCC3)CC2)cc1 | 7.05% (inactive) |
| CCc1nnc(NC(=O)CCC(=O)O)s1 | 3.51% (inactive) |
| CC(C)Cc1nc(N2CCOCC2)c(C#N)c2c1CCC2 | -1.22% (inactive) |
| COc1ccc(CCNc2ncnc3nc[nH]c23)cc1OC | -2.05% (inactive) |
| C=CCc1cccc2cc(C(=O)OCC)c(=O)oc12 | 5.84% (inactive) |
| O=C(O)C1CC=CCC1C(=O)NCCc1ccccc1 (stereo not drawn) | -8.83% (inactive) |
| CCn1c(SCC(=O)Nc2nc3ccc(OC)cc3s2)nnc1-c1ccoc1C | 19.9% (inactive) |
| COc1ccc(C(=O)NCCc2ccc(S(N)(=O)=O)cc2)cc1OC | 15.1% (inactive) |
| O=C(Nn1cc(C(=O)N2CCN(c3ccccc3F)CC2)c2ccccc2c1=O)c1cnccn1 | -5.99% (inactive) |
| Cn1c(=O)n(CCc2ccccc2)c(=O)c2c1nc1n2CCCN1c1ccccc1 | 0.95% (inactive) |
| CCCN1CCN(CCCNC(=O)CN2C(=O)COc3ccccc32)CC1 | -8% (inactive) |
| COC(=O)C1=C(C)N(C)C(C)=C(C(=O)OC)C1c1cccc(Br)c1 | 10.9% (inactive) |
| COc1ccc(CCN=C2SCC(=O)N2C)cc1OC | 11.7% (inactive) |
| c1ccc(-c2cn3cccnc3n2)cc1 | -283% (inactive) |
| Cc1cc(C)cc(NC(=O)N2CCC(NC(=O)c3ccc(F)cc3)CC2)c1 | 15.2% (inactive) |
| COC(=O)c1ccc(CN(c2ccccc2OC)S(=O)(=O)c2cccs2)o1 | 14% (inactive) |

| SMILES | inhibition |
| --- | --- |
| Fc1c(F)c(C(F)(F)F)c(F)c(F)c1N1CCN(c2ccc3nnc(C(F)(F)F)n3n2)CC1 | -17% (inactive) |
| Cc1cc(Cl)c(S(=O)(=O)NCCC(=O)O)cc1OCC(N)=O | 4.48% (inactive) |
| Fc1ccc2[nH]c3c(N4CCN(Cc5ccc6c(c5)OCO6)CC4)ncnc3c2c1 | -9.64% (inactive) |
| CCOC(=O)N1CCN(C(=O)CN(C2CCCCC2)S(C)(=O)=O)CC1 | -8.17% (inactive) |
| Cc1ccc(C)c(N(CC(=O)NCc2ccco2)C(=O)CCC(=O)Nc2ccccn2)c1 | -0.88% (inactive) |
| CC(=O)Nc1nc(C)c(Cc2ccccc2)c(=O)[nH]1 | -7.6% (inactive) |
| Cc1ccc(S(=O)(=O)C2(S(=O)(=O)c3ccc(C)cc3)CCCC2)cc1 | -3.77% (inactive) |
| CCOC(=O)C(CCOc1cccc(CC)c1)C(=O)OCC | 20.3% (inactive) |
| Cc1ccc(-n2nc3c(c2NC(=O)c2ccc4c(c2)OCO4)CSC3)c(C)c1 | -0.76% (inactive) |
| CCOC(=O)CCc1c(C)c2ccc(OCc3nn[nH]n3)c(C)c2oc1=O | -20.7% (inactive) |
| C=CCOc1nc2c(c(=O)n(C)c(=O)n2C)n1Cc1ccc(Cl)cc1Cl | 31.1% (inactive) |
| Cc1cc(C(F)(F)F)nn1-c1nc(-c2ccco2)cc(C(F)(F)F)n1 | 1.46% (inactive) |
| CC(=O)N1C(=O)C2(Nc3ccccc3N2)c2ccccc21 | 1.65% (inactive) |
| CCCC(=O)C1=C(N(C)c2ccccc2)CC(C)(C)C(C(=O)OC)C1=O (stereo not drawn) | -1.31% (inactive) |
| COc1ccc(CCNC(=O)CSc2nnc(CNC(=O)c3cccs3)o2)cc1OC | 3.37% (inactive) |
| CN(C(=O)COc1ccccc1)c1nnc(-c2ccncc2)s1 | -26.7% (inactive) |
| CC(=O)Oc1ccc2c(C)c(CC(C)O)c(=O)oc2c1 (stereo not drawn) | -70.3% (inactive) |
| N#Cc1c2c(c(N3CCN(CCO)CC3)n3c1nc1ccccc13)CCCC2 | 10.1% (inactive) |
| Cc1ccc(-c2cc(C(F)(F)F)n3nc(C(=O)N4CCCC4)cc3n2)cc1 | -2.27% (inactive) |
| CN(C(=O)C1CCOC1)c1nnc(-c2cccnc2)s1 (stereo not drawn) | 49.5% (active) |
| COC(=O)C(C)C1Sc2ccccc2NC1=O (stereo not drawn) | -1.59% (inactive) |
| COc1ccc(-c2nc(CS(=O)CC(=O)NCc3ccccn3)c(C)o2)cc1 (stereo not drawn) | 32.3% (inactive) |
| c1ccc2c(c1)OCC(CNc1ncnc3nc[nH]c13)O2 (stereo not drawn) | 81.5% (active) |
| c1ccc2[nH]c(-c3nc4ccccc4[nH]3)nc2c1 | 3.52% (inactive) |
| Cc1ccc(C2CC(c3cccc(Br)c3)n3nc(N)nc3N2)cc1 (stereo not drawn) | 19.9% (inactive) |

| SMILES | inhibition |
| --- | --- |
| COc1ccc(C2CC(c3ccc(C)cc3)Nc3nc(N)nn32)cc1 (stereo not drawn) | -0.09% (inactive) |
| Cc1nc(-c2ccc(NC(=O)c3cccs3)cc2)cs1 | 6.73% (inactive) |
| C[N+](C)(C)CCNC(=O)c1c(O)c2c([nH]c1=O)CCCC2 | 8.42% (inactive) |
| Cc1cnc(C(=O)OCC(=O)Nc2ccc(Cl)cc2Cl)cn1 | -0.6% (inactive) |
| NS(=O)(=O)c1ccc(CCNC(=O)Nc2ccc(Cl)cc2)cc1 | 0.5% (inactive) |
| Cc1cccc(N2C(=O)SC(N(CC(=O)O)c3cccc(C)c3)C2=O)c1 (stereo not drawn) | 18.4% (inactive) |
| CCC(=O)Nc1nc(OC)cc(OC)n1 | -4.97% (inactive) |
| CCCC1CC(C)(C(=O)Cn2[nH]c(=O)ccc2=O)OC1=O (stereo not drawn) | 3.89% (inactive) |
| CCCOC(=O)CC1C(=O)NCCN1Cc1ccc(F)cc1 (stereo not drawn) | -5.6% (inactive) |
| O=c1cccc(-c2ccc(Br)cc2)o1 | 11.7% (inactive) |
| Cc1ccc(C2CC(=O)NC(SCC(=O)OCc3ccccc3)=C2C#N)o1 (stereo not drawn) | 1.51% (inactive) |
| COc1ccc(-c2nnn(Cc3nc(N)nc(N4CCCCC4)n3)n2)cc1 | -3.62% (inactive) |
| Cc1ccc2nc3n(c(=O)c2c1)CCC3 | 14.4% (inactive) |
| CCOC(=O)c1ccc(COC(=O)c2cc(=O)[nH]c3ccccc23)o1 | 2.07% (inactive) |
| Cc1nc2ccc(NC(=O)N3CCC(c4ccccc4)C3)cc2nc1C (stereo not drawn) | -130% (inactive) |
| COCCNC(=O)C(C#N)c1nc2ccccc2nc1N1CCN(Cc2ccc3c(c2)OCO3)CC1 (stereo not drawn) | -9.53% (inactive) |
| COc1ccc2occ(C(=O)c3ccc(N=C(C)N(C)C)cc3)c2c1 | 1.28% (inactive) |
| CCN(CC)S(=O)(=O)c1cccc(C(=O)Nc2ccccc2)c1 | -8.69% (inactive) |
| c1ccc2cc(OCCN3CCCC3)ccc2c1 | 17.4% (inactive) |
| COc1ccc(NC(=O)CN2CCN(S(=O)(=O)c3ccc(F)cc3)CC2)cc1Cl | 20.1% (inactive) |
| COc1ccccc1CNC(=O)C1CCN(S(C)(=O)=O)CC1 | 2.28% (inactive) |
| Cc1ccc(C(=O)Nc2ccc3c(c2)OCO3)cc1S(=O)(=O)N1CCCCC1 | 41.8% (inactive) |
| COc1ccc(OCCCON2C(=O)c3ccccc3C2=O)cc1 | -4.83% (inactive) |
| Nc1ccc(SCCN2C(=O)c3ccccc3C2=O)cc1 | 7.88% (inactive) |
| COc1ccccc1N1CCN(C(=O)c2cc(-c3ccc(Cl)c(Cl)c3)on2)CC1 | 1.59% (inactive) |

| SMILES | inhibition |
| --- | --- |
| COc1ccc(-c2nnc(SC(C)C#N)o2)cc1 (stereo not drawn) | 9.86% (inactive) |
| c1ccc(CSc2nnc(-c3ccco3)c(-c3ccco3)n2)cc1 | 10.8% (inactive) |
| O=C(NCCCNC(=O)NC1CCCCC1)NC1CCCCC1 | 4.27% (inactive) |
| C[C@H](NC(=O)OC(C)(C)C)c1nnc(SCC(N)=O)o1 | 9.7% (inactive) |
| CCn1c(-c2cc(OC)ccc2OC)csc1=Nc1c(C)n(C)n(-c2ccccc2)c1=O | -2.42% (inactive) |
| CCn1cc(C(=O)NCc2ccc(OC)cc2OC)c(=O)c2ccc(C)nc21 | -0.88% (inactive) |
| COCCn1c(=O)[nH]c2cc(C(=O)NCc3cccnc3)ccc2c1=O | 1.59% (inactive) |
| CCOC(=O)C1(C(F)(F)F)N=C(N(C)C)OC(N(C)C)=N1 | -0.15% (inactive) |
| CN1c2ccccc2-c2nc3ccccc3n2C1c1ccco1 (stereo not drawn) | -450% (inactive) |
| OC(COc1cccc2ccccc12)CN1CCN(c2ccccn2)CC1 (stereo not drawn) | 7.74% (inactive) |
| CC(C)NS(=O)(=O)c1ccc(OCC(=O)Nc2ccc3c(c2)OCCO3)cc1 | 16.4% (inactive) |
| COc1ccc(Br)cc1/C=N/n1c(C)nnc1C | 12.8% (inactive) |
| COc1ccccc1-c1cc(C(=O)N2CCCCC2)no1 | -3.35% (inactive) |
| COc1cccc(N2C(=O)C3CCCN3C2c2ccc(F)cc2)c1 (stereo not drawn) | -5.29% (inactive) |
| CCOC(=O)C1CCc2nc3ccccc3c(=O)n21 (stereo not drawn) | 17.4% (inactive) |
| CCCn1c(=NC(C)=O)c(C(=O)OCC)cc2c(=O)n3ccccc3nc21 | -149% (inactive) |
| CCOc1cc(/C=N/O)cc(Br)c1OC | 2.18% (inactive) |
| Cc1cccc(N(CC(O)CN(C)C)S(=O)(=O)c2ccccc2)c1 (stereo not drawn) | -0.65% (inactive) |
| CC1CCc2c(sc3c2C2=NS(=O)(=O)CCN2C=N3)C1 (stereo not drawn) | 0.12% (inactive) |
| O=C(NCC1CCCO1)C(C(=O)c1ccccc1)n1cc(Cl)ccc1=O (stereo not drawn) | -10.2% (inactive) |
| CC(C)CCNC(=O)C1CCCN(S(=O)(=O)c2ccc(F)cc2)C1 (stereo not drawn) | 9.49% (inactive) |
| CC1CCN(Cc2nc3c(c(=O)n(C)c(=O)n3C)n2Cc2cccc3ccccc23)CC1 | 0.14% (inactive) |
| COc1ccc(S(=O)(=O)Nc2ccc3c(c2)OCO3)cc1Cl | 3.1% (inactive) |
